Screening data from PubChem.
Most compounds without a hit are left out; they make up all but 9.2% or so of the library.
NPC1 promoter act = activates the NPC1 promoter | Huh7 NPC1 promoter luciferase reporter, 24 h | Potency, µM (top dose mostly 9.22 µM), most hits filed as activators | 320,000 compounds, 2.4% hits; also: nearly all actives have a fitted effect of over 60% in size
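Luciferase expression driven by the NPC1 promoter was measured in stably transfected Huh7 cells after a 24 h compound incubation, using a luciferase reagent and a luminescence read.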
ELG1 genotox = induces genotoxicity in HEK293T cells with luciferase-tagged ELG1; HEK293T ELG1-luciferase reporter, luminescence, 16 h; Potency, µM (highest dose often 46 µM), usual class: activators; 330,000 compounds, 1.3% hits; also: nearly all actives have a fitted effect of over 60% in size
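Cells (2,000/well) expressing the ELG1-luciferase fusion are dosed by pin tool and kept 16 hr at 37 °C, 5% CO2. Signal comes from ONE-Glo luciferase reagent after 30 min at room temperature.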
FLuc modulator = counter-screen for miR-21 project: firefly luciferase inhibitors or activators; purified FLuc, Km substrates, luminescence inhibition; Potency, µM (top dose mostly 57.5 µM), hits mostly inhibitors; 360,000 compounds, 6.9% hits; also: nearly all actives have a fitted effect of over 55% in size
Target sequence (P08659 whole entry, looked up): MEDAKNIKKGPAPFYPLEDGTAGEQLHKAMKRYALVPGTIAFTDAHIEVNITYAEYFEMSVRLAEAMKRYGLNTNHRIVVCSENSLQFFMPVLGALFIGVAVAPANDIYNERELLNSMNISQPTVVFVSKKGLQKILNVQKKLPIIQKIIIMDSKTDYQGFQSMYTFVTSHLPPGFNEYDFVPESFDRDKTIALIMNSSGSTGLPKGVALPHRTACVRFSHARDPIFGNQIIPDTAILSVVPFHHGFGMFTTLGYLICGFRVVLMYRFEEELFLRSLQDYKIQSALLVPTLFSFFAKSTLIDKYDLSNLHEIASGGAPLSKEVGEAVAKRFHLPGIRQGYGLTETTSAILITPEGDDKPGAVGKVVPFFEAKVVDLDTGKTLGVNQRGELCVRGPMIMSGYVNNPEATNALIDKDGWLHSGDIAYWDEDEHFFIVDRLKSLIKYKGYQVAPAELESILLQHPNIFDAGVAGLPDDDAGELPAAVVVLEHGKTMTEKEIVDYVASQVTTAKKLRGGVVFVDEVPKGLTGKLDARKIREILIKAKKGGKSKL
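Biochemical qHTS of compounds, final roughly 60 µM downward over six points, against 10 nM purified firefly luciferase using Km concentrations of substrates (10 uM D-luciferin, 10 uM ATP) in Tris acetate pH 7.5 buffer; luminescence output.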
ELG1 repair inh = blocks ELG1-dependent DNA repair in HEK293T cells. HEK293T ELG1-luciferase reporter, luminescence, 16 h; DNA damage induced by 5-fluorouridine. Potency, µM (top dose mostly 46.1 µM), usual class: inhibitors. 330,000 compounds, 2.3% hits; also: nearly all actives have a fitted effect of over 55% in size
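Reporter activity after DNA damage by 5-fluorouridine is monitored. Compound-treated cells incubate 16 hr at 37 °C, then ONE-Glo is added for 30 min before luminescence reading.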
SMN2 splice enh = SMN2 splice variant enhancement; AID 1458; HEK293 SMN2-luciferase splicing reporter, luminescence, 30-36 h; 210,000 compounds, 2.8% hits; Potency, µM (highest dose often 46.1 µM), hits mostly activators; also: nearly all actives have a fitted effect of over 55% in size
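HEK293 cells carry an SMN2 minigene-luciferase reporter in which exon 7 inclusion puts luciferase in frame. Cells were seeded at 2000 cells/well, attached for 10-12 hours, then exposed to compounds for 30-36 hours at 37C before ONE-Glo luminescence.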
Rab9 prom act = activators of Rab9 promoter. Huh7 Rab9 promoter-luciferase reporter, luminescence, 24 h. Potency, µM (series often up to 9.22 µM), actives largely listed as activators. 320,000 compounds, 2.8% hits; also: nearly all actives have a fitted effect of over 60% in size
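Huh7 cells stably carrying a Rab9 promoter-luciferase reporter, 1500 cells per well in OP-MEM I with 10% FBS, treated with compound 24 hours at 37C. Luciferase activity read by luminescence after 10 minutes with Amplite reagent.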
A number is an active result; . = inactive; ? = inconclusive; / = not tested or not shown; ! = not confirmed by another sample. Calls follow the shape of the dose curve; as a rule, active = well fitted curve in the direction sought with a large enough effect; inconclusive = small, poorly fitted or top-dose-only effect, or another doubt; inactive = no such curve, though single readings can be large; an effect the other way counts as inactive or inconclusive.

SMILES	NPC1 promoter act	ELG1 genotox	FLuc modulator	ELG1 repair inh	SMN2 splice enh	Rab9 prom act
Cc1ccc(S(=O)(=O)Cc2ccc(C(=O)N3CCN(c4ccccn4)CC3)o2)cc1	.	.	.	?	.	.
O=C(Nc1ccc(F)c(Cl)c1)c1ccc2c(=O)n3c(nc2c1)CCCCC3	3.2µM	.	6.7µM	?	/	1.8µM
CCOc1ccc(CNC(=O)c2cc3oc4ccccc4c3n2C)cc1	.	.	.	?	25.1µM	.
CN(C)c1cc(-c2ccc(Br)cc2)oc(=O)c1Cl	.	.	.	?	/	.
O=C(COC(=O)c1ncc(Cl)c(Cl)c1Cl)Nc1ccc(Cl)cn1	.	.	.	.	/	.
COc1cccc(N/C=C/C(=O)c2ccc(OC)c(OC)c2)c1	3.5µM	?	1.3µM	?	/	?
O=C(NCCOc1ccccc1Cl)c1cc(F)c(F)cc1Cl	2.82µM	?	5.36µM	?	/	2.24µM
CCOC(=O)c1sc(NC(=O)c2cc3nc(-c4ccc(Br)cc4)cc(C(F)(F)F)n3n2)c(C(=O)OCC)c1C	/	/	.	/	/	/
Cc1c(C(=O)Nc2ccc3c(c2)CCC3)cccc1[N+](=O)[O-]	?	?	13µM	?	/	?
CCOC(=O)c1ccc(NC(=O)c2ccc3c(c2)OCO3)cc1	.	.	?	?	.	?
O=C(c1ccco1)N1CCN(c2ncnc3sc4c(c23)CCC4)CC1	.	.	.	15µM	.	.
COC(=O)c1ccc(COc2cccc3c2CCN(Cc2cccc(C)c2)C3=O)o1	.	.	.	?	.	.
c1ccc(-n2nnc(-c3cccnc3)n2)cc1	4µM	?	13µM	?	/	2.8µM
CCc1ccc2c(c1)[C@H]1OCC[C@H]1[C@@H](c1cccs1)N2	.	.	15µM	.	.	.
CCCc1nc2ccc(NC(=O)c3ccco3)cc2c(=O)n1Cc1ccc(Cl)cc1	.	.	.	?	.	.
O=C(NCCN1C(=O)C2C3C=CC(C3)C2C1=O)Nc1ccccc1 (stereo not given)	.	.	.	?	.	.
Cc1cc(C)cc(-n2ccn(CC(=O)Nc3ccccc3C(F)(F)F)c(=O)c2=O)c1	/	/	.	/	/	/
Oc1c(C=NCc2ccncc2)sc2ccccc12	.	?	?	.	?	.
O=C(Nc1cccc(-c2cn3ccccc3n2)c1)c1ccccc1	.	.	4.78µM	?	?	?
COCCNC(=O)c1nn(-c2ccc(Cl)cc2)nc1CO	/	/	?	/	.	/
Cc1ccc(S(=O)(=O)c2nc(-c3cccs3)oc2SCC(=O)Nc2cc(C)cc(C)c2)cc1	/	/	.	/	.	/
COc1ccc(-c2cncnc2-c2ccc(OC)cc2O)cc1	.	.	.	5.8µM	/	.
Cc1ccc(OCc2cc(C(=O)N3CCN(c4ccccc4)CC3)no2)cc1C	2.5µM	3.7µM	6µM	?	/	2µM
Cc1c(Cl)cnc(NC(=O)CSc2nnc3ccccn23)c1Cl	.	18µM	?	?	?	?
O=C(c1cc(-c2cccc(O)c2)on1)N1CCOCC1	?	2.9µM	6.7µM	?	?	?
SMILES	NPC1 promoter act	ELG1 genotox	FLuc modulator	ELG1 repair inh	SMN2 splice enh	Rab9 prom act
CC1CCCCN1c1nnc(NC(=O)Nc2ccccc2F)s1 (stereo not given)	/	/	.	/	/	/
Oc1c(Br)cc2oc3c(c2c1CNCc1ccccc1)CCCC3	.	.	.	.	.	.
COCCNC(=O)c1ccccc1NC(=O)c1nsc2ccccc12	/	/	19µM	/	/	/
Cc1ccccc1CNC(=O)c1cccc(NC(=O)N2CCSc3ncccc32)c1	/	/	.	/	/	/
O=C(NCCc1ccccc1)c1ccccc1Cl	0.355µM	?	1.9µM	?	/	0.447µM
S=C(c1ccc(-c2ccc(Cl)cc2Cl)o1)N1CCCCC1	?	?	4.8µM	?	13µM	2.8µM
